Records with an inconclusive call do not appear. Some compounds were tested as several samples or in several runs, with calls that do not always agree. Calls of active or inactive are those of the source. Unless noted, calls come from the whole dose curve; as a rule, active = well fitted curve in the direction sought with a large enough effect; inconclusive = small, poorly fitted or top-dose-only effect, or another doubt; inactive = no such curve, though single readings can be large; an effect the other way counts as inactive or inconclusive.
Columns and labels:
[1] = HEK-293 Cancer Cell Toxicity qHTS against the NCATS CANVASS Library (AID 1347355); note: nearly all actives have a fitted effect of over 65% in size; note: potency is the fitted concentration of half-maximal effect
How it was run: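 Cells at 1000/well were given compound 4 h after plating in an 11-point series. Viability was read by CellTiter-Glo luminescence after 72 h at 37 degrees C.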

[2] = SDT Cancer Cell Toxicity qHTS against the NCATS CANVASS Library (AID 1347365); note: nearly all actives have a fitted effect of over 60% in size; note: potency is the fitted concentration of half-maximal effect
How it was run: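 SDT dog glioma cells (500/well) exposed to an 11-point compound series for 72 hr at 37C, 5% CO2. Cytotoxicity read as ATP content by CellTiterGlo luminescence; bortezomib titration as control.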

[3] = G06 Cancer Cell Toxicity qHTS against the NCATS CANVASS Library (AID 1347368); note: nearly all actives have a fitted effect of over 60% in size; note: potency is the fitted concentration of half-maximal effect
How it was run: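 G06 dog glioma cells, 500 per well, exposed 72 hr at 37C, 5% CO2 to compounds in an 11-point series. Cytotoxicity read as ATP content by CellTiterGlo luminescence.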

[4] = qHTS for Inflammasome Signaling Inhibitors: IL-1-beta AlphaLISA screen against the NCATS CANVASS Library (AID 1347379);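 note: human THP-1 cells primed with LPS then triggered with ATP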;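 for Potency: secreted IL-1B measured as AlphaLISA emission at 615 nm; potency is the fitted concentration of half-maximal effect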;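 for activity change, negative = inhibition: secreted IL-1B measured as AlphaLISA emission at 615 nm; % is set by controls: 0 for no effect and ±100 for the full control effect; lower signal means less IL-1B release which is the wanted effect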
How it was run: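 THP-1 cells pretreated 1 hr with compound (up to 57.5 uM final), then stimulated with LPS (250 ng/mL final) and ATP (1.25 mM final). Secreted IL-1B measured by AlphaLISA after 16 hr; glyburide as positive control.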

[5] = qHTS for activators of Nrf2/ARE signaling pathway screened against the NCATS CANVASS Library (AID 1347391); note: 0% is about no effect; nearly all actives have a fitted effect of over 60% in size
How it was run: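 ARE-bla HepG2 beta-lactamase reporter cells exposed to compounds for 16 h at 37C; CCF4 substrate 2 h, fluorescence at ex 405 nm, em 460/530 nm. Viability by CellTiter-Glo luminescence.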

[6] = qHTS for inhibitors of ER calcium dysfunction: SERCaMP assay screened against the NCATS CANVASS Library (AID 1347393); note: nearly all actives have a fitted effect of over 40% in size; note: potency is the fitted concentration of half-maximal effect;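 for activity change, negative = inhibition: % is set by controls: 0 for no effect and ±100 for the full control effect; lower secreted reporter signal means inhibitor of ER calcium depletion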
How it was run: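 qHTS in SH-SY5Y reporter cells: 16 h compound pretreatment, 4 h thapsigargin, then secreted Gaussia luciferase measured by luminescence.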

[7] = qHTS for Hypoxia signaling pathway (HIF-1) agonists against the NCATS CANVASS Library (AID 1347375); note: 0% is about no effect
How it was run: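 HRE-bla ME-180 cells (0.5% dialyzed FBS) were pre-incubated 5 hrs at 37C, then exposed to compounds in an 11-point series for 17 hrs. Read-out was CCF4-AM beta-lactamase FRET (460/530 nm emissions), with CellTiter-Glo viability in the same wells.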

[8] = DH5-alpha competent E. coli microbial cell viability qHTS against the NCATS CANVASS Library (AID 1347377); details: outcome: dose series up to 46.1 µM
How it was run: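 DH5-alpha E. coli suspension was exposed to an 11-point compound series overnight at 37 °C. Viable cells quantified by ATP luminescence (BacTiter-Glo) after 20 min at room temperature.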

[9] = qHTS for inhibitors of Wild type Zika virus screened against the NCATS CANVASS Library (AID 1347396); note: potency is the fitted concentration of half-maximal effect
How it was run: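 Luminescent CellTiter Glo read-out of virus-induced cytotoxicity, 72 h post-infection, in Vero 766 cells. Compounds were tested at 11 concentrations; uninfected, vehicle-treated wells defined 100% inhibition.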

[10] = MCF7 Cancer Cell Toxicity qHTS against the NCATS CANVASS Library (AID 1347369)
How it was run: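 Cytotoxicity was measured as CellTiterGlo luminescence (ATP) after 72 h at 37 °C. The cells were MCF7 at 500 per well, with an 11-point compound concentration series.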

[11] = qHTS for ATAD5 Antagonist screened against the NCATS CANVASS Library (AID 1347370);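 note: HEK293T cells carrying an ATAD5 luciferase reporter co-treated with 10 µM 5-fluorouridine; % is set by controls: 0 for no effect and ±100 for the full control effect; nearly all actives have a fitted effect of over 65% in size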
How it was run: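 HEK293T cells with stably integrated ATAD5-luciferase reporter, 2000/well, 5 h attachment; compounds plus 10 µM 5-fluorouridine, 16 h at 37 °C. Luciferase luminescence read, with CellTiter-Fluor viability read first.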

[12] = qHTS for inhibitors of Rabies Virus screened against the NCATS CANVASS Library (AID 1347402; calls by dose curve; note: 0% is about no effect)
[13] = molecular target: Cytochrome P450 3A4 (Homo sapiens) (UniProt P08684); test: qHTS Assay for Inhibitors and Substrates of Cytochrome P450 3A4 (AID 884); note: potency is the fitted concentration of half-maximal effect; nearly all actives have a fitted effect of over 50% in size
Cytochrome P450 3A4 (Homo sapiens), sequence (P08684 whole entry, looked up): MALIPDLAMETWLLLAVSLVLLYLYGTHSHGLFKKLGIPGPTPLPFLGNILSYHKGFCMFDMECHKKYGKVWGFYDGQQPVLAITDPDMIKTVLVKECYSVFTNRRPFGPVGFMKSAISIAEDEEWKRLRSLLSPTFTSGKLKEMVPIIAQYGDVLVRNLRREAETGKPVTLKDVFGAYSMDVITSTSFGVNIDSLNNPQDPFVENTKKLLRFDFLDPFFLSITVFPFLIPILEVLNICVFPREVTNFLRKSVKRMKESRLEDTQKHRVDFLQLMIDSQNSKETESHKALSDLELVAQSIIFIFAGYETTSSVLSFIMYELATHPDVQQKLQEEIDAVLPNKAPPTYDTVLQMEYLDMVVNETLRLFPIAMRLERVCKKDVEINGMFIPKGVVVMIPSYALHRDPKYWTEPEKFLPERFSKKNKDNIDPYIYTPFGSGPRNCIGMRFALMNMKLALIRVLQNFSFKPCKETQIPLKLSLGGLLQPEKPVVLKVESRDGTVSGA
How it was run: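 20 nM human CYP3A4 with 25 uM Luciferin-PPXE (at KM) in 200 mM KPO4, preincubated 10 min with compound; NADPH regeneration started a 60 min RT reaction. Luciferin detected by luminescence, normalized to 57 uM ketoconazole as full inhibition.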

[14] = AP1 Signaling Pathway (AID 357; active = well fitted curve in either direction with a large enough effect, not every such curve was filed as active;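 note: ME-180 reporter cells stimulated with EGF at its EC50 level; % is set by controls: 0 for no effect and ±100 for the full control effect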)
How it was run: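 First, ME-180 AP-1-bla cells were cultured overnight at 37 °C in low-serum Opti-MEM. Next, titrated compounds with EC50 EGF were incubated 5 hours. Finally, CCF4 was added for 2.5 hours and the 460/530 nm ratio recorded.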

[15] = NFAT Signaling Pathway (AID 444; active = well fitted curve in either direction with a large enough effect, not every such curve was filed as active;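 note: carbachol stimulus at about its EC50 of 1 µM final; % is set by controls: 0 for no effect and ±100 for the full control effect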); details: Jurkat NFAT-bla M1, carbachol, beta-lactamase ratio, 5 h; at 17.2 µM (top of the series)
How it was run: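 Jurkat cells carrying an NFAT-driven β-lactamase reporter and co-transfected muscarinic M1 receptor were treated with compound plus carbachol (1 uM final, an EC50 level) for 5 h at 37 °C. CCF4 loading followed for 1 h at RT; 460/530 nm ratio gave %activity.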

[16] = Stat Signaling Pathway (AID 446; active = well fitted curve in either direction with a large enough effect, not every such curve was filed as active;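 note: ME-180 cervical cancer cells given 40 pM IL-6 alongside compound; SIE-controlled beta-lactamase reporter measured as 460/530 nm FRET emission ratio; % is set by controls: 0 for no effect and ±100 for the full control effect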)
How it was run: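 Reporter line: ME-180 cervical carcinoma, SIE-beta-lactamase. Treatment: compound with 40 pM IL-6, 5 hrs, 37 C, in low-serum OPTI-MEM with 10 mM HEPES pH 7.3. Detection: 460/530 nm fluorescence.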

[17] = qHTS for Inhibitors of Plasmodium falciparum (DD2) proliferation (AID 504314);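 note: parasite DNA measured by SYBR Green fluorescence after red cell lysis; plate controls were DMSO vehicle for no effect and artemisinin wells for full effect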
How it was run: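 Infected RBCs, 0.3% parasitemia, 2.5% Hct; compound 72 h, 37C/5% CO2; lyse + SYBR Green I, RT overnight, dark; read ex485/em535; normalize to DMSO and artemisinin 0.29 uM.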

[18] = qHTS for Inhibitors of Plasmodium falciparum (GB4) proliferation (AID 504315);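 note: 0% = DMSO vehicle and -100% = 0.29 µM artemisinin control; nearly all actives have a fitted effect of over 50% in size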
How it was run: (§1)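 Erythrocytes infected with P. falciparum line (0.3% parasitemia, 2.5% hematocrit final) incubated with compounds 72 h at 37 °C, 5% CO2; SYBR Green lysis buffer added, fluorescence read next day. Normalized to 0.29 uM artemisinin and DMSO.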

[19] = qHTS for Inhibitors of Plasmodium falciparum (7G8) proliferation (AID 504316);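 note: 0% = DMSO vehicle and -100% = 0.29 µM artemisinin full kill; nearly all actives have a fitted effect of over 65% in size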
How it was run: as §1

[20] = qHTS for Inhibitors of Plasmodium falciparum (HB3) proliferation (AID 504318); note: nearly all actives have a fitted effect of over 60% in size; note: potency is the fitted concentration of half-maximal effect;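 for activity change, negative = inhibition: 0% = DMSO vehicle and -100% = artemisinin control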
How it was run: as §1

O=C(c1ccccc1O)c1[nH]c(Cl)c(Cl)c1-n1c(C(=O)c2ccccc2O)cc(Cl)c1Cl
active: Potency [1] 4.18 µM | Potency [2] 2.35 µM | Potency [3] 5.9 µM | Potency [4] 15.3 µM
inactive: Potency [5] | Potency [6]

CCCCC[C@@H]1OC(=O)[C@@H](C)N(C)C(=O)[C@H](CCCCC)OC(=O)C(C)N(C)C(=O)[C@H](CCCCC)OC(=O)[C@@H](C)N(C)C(=O)[C@H](CCCCC)OC(=O)C(C)N(C)C1=O (some centres not stated)
active: Potency [1] 4.18 µM | Potency [2] 16.6 µM | Potency [3] 18.7 µM | Potency [9] 11.7 µM
inactive: Potency [7] | outcome [8] | Potency [5]

CNCCc1ccccc1
inactive: Potency [1] | Potency [10] | Potency [11] | Potency [7] | outcome [8] | Potency [4] | Potency [5] | Potency [6] | Potency [9] | outcome [12]
active: Potency [2] 0.0469 µM

CCC[C@H]1CC[C@H]2[C@H](C)CCC[C@H]2N1
inactive: Potency [1] | Potency [2] | Potency [3] | Potency [10] | Potency [11] | Potency [7] | outcome [8] | Potency [4] | Potency [5] | Potency [6] | Potency [9] | outcome [12]

CC(=O)N[C@H]1CCN2CCC[C@H]12
inactive: Potency [1] | Potency [2] | Potency [3] | Potency [10] | Potency [11] | Potency [7] | outcome [8] | Potency [4] | Potency [5] | Potency [6] | Potency [9] | outcome [12]

NC(=NCc1ccc(Cl)cc1)SCCCc1cnc[nH]1
active: Potency [13] 1.58 µM

Cc1c(C(=O)c2ccc3ccccc3c2)c2cccc3c2n1[C@H](CN1CCOCC1)CO3
active: Potency [13] 7.94 µM

CNCCc1c[nH]c2ccccc12
inactive: outcome [14] | activity change, negative = inhibition [15] -6.51% | outcome [16] | Potency [1] | Potency [3] | Potency [10] | Potency [11] | Potency [7] | outcome [8] | Potency [4] | Potency [5] | Potency [6] | Potency [9] | outcome [12]

O=C(O)c1ccccc1-c1c2cc(Br)c(=O)cc-2oc2[c]([Hg])c(O)c(Br)cc12
inactive: outcome [14] | activity change, negative = inhibition [15] -24.9%
active: Potency [13] 25.1 µM

C[C@]12CC(O)C3[C@@H](CCC4C[C@@H](O)CC[C@@]43CO)[C@@]1(O)CCC2C1=CC(=O)OC1 (some centres not stated)
inactive: Potency [1] | Potency [10] | Potency [11] | Potency [7] | Potency [4] | Potency [6] | Potency [9] | outcome [12]
active: Potency [2] 2.64 µM

CO[C@@H](/C=C/CC/C=C/C(=O)O)[C@@H](O)[C@H](C)/C=C(\C)[C@@H](O)[C@H](C)C(=O)CCCC1CC(=O)NC(=O)C1
inactive: Potency [1] | Potency [2] | Potency [3] | Potency [10] | Potency [11] | Potency [7] | Potency [4] | Potency [5] | Potency [6] | Potency [9] | outcome [12]

COC(=O)C1=C2CCO[C@@H]2[C@H]2[C@@H](C)[C@H](OC)c3ccccc3[C@H]12
inactive: outcome [17] | outcome [18] | outcome [19] | Potency [20]

CCOC(=O)[C@]12C[C@@H]3OCCN(C(=O)N[C@@H]1c1ccccc1)[C@@H]32
inactive: outcome [17] | outcome [18] | outcome [19] | Potency [20]

CCC[C@]12CCN3C(=O)N[C@@H](c4ccccc4)[C@](C(=O)OCC)(C1)[C@H]32
inactive: outcome [17] | outcome [18] | outcome [19] | Potency [20]

CCOC(=O)[C@]12C[C@]3(OC)CCN(C(=O)N[C@@H]1c1ccccc1)[C@@H]32
inactive: outcome [17] | outcome [18] | outcome [19] | Potency [20]

COC(=O)C1=C2CCO[C@H]2[C@@H]2[C@@H](C)[C@H](OC)c3ccccc3[C@@H]12
inactive: outcome [17] | outcome [18] | outcome [19] | Potency [20]

CCCC[C@@H]1CC[C@H]2CCCC(CCC)N12 (some centres not stated)
inactive: Potency [1] | Potency [2] | Potency [3] | Potency [10] | Potency [11] | Potency [7] | outcome [8] | Potency [4] | Potency [5] | Potency [9] | outcome [12]

COC(=O)C1=C[C@H]([C@@H](C)[C@H](OC)c2ccccc2Br)[C@H]2[C@H]1c1ccccc1N2C
inactive: outcome [17] | outcome [18] | outcome [19]
1.9 µM (active) and inactive: Potency [20]

CCOC(=O)[C@@]12C3[C@@H](CCN3C(=O)N[C@@H]1c1ccccc1)[C@@H]2C (some centres not stated)
inactive: outcome [17] | outcome [18] | outcome [19] | Potency [20]

COC(=O)[C@@]1(C=C2c3ccccc3[C@@H](OC)[C@@H]2C)[C@@H]2Oc3ccccc3[C@@H]21
inactive: outcome [17] | outcome [18] | outcome [19] | Potency [20]

COC(=O)[C@@]1(C=C[C@@H](C)[C@H](OC)c2ccccc2Br)[C@@H]2Oc3ccccc3[C@@H]21
inactive: outcome [17] | outcome [18] | outcome [19] | Potency [20]

CC(=O)[C@]12[C@H](c3ccccc3)[C@@H]3CCN(C(=O)N[C@H]1c1ccccc1)[C@@]32C
inactive: outcome [17] | outcome [18] | Potency [20]

COC(=O)[C@]12C[C@@H]3CCN(C(=O)N[C@@H]1c1ccccc1)[C@@]32C
inactive: outcome [17] | outcome [18] | outcome [19] | Potency [20]

CC(=O)[C@@]12C3[C@@H](CCN3C(=O)N[C@H]1c1ccccc1)[C@H]2c1ccccc1 (some centres not stated)
inactive: outcome [17] | Potency [20]

CCOC(=O)[C@]12C[C@@H]3CCN(C(=O)N(C(C)=O)[C@@H]1c1ccccc1)[C@@H]32
inactive: outcome [17] | outcome [18] | outcome [19] | Potency [20]

CCN1C[C@]2(C)CC[C@H](O)[C@]34C1C(C[C@H]23)[C@@]12CC[C@H](CC14)[C@](O)(COC(=O)c1ccc(OC)c(OC)c1)[C@H]2O (some centres not stated)
inactive: Potency [10] | Potency [11] | Potency [7] | outcome [8] | Potency [4] | Potency [5] | Potency [9] | outcome [12]
active: Potency [6] 10.8 µM

CC(=O)[C@]12C[C@@H]3CCCN(C(=O)N[C@@H]1c1ccccc1)[C@@H]32
inactive: outcome [17] | outcome [18] | outcome [19] | Potency [20]

COC(=O)C1c2c(n(C)c3ccccc23)[C@H]2[C@@H](C)[C@H](OC)c3ccccc3[C@@H]12 (some centres not stated)
inactive: outcome [19]

COC(=O)[C@@]1(C=C2c3ccc(F)cc3[C@@H](OC)[C@@H]2C)[C@@H]2Oc3ccccc3[C@@H]21
inactive: outcome [17] | outcome [18]

CC(=O)[C@]12C[C@]3(C)CCCN(C(=O)N[C@@H]1c1ccccc1)C32 (some centres not stated)
inactive: outcome [17] | outcome [18] | outcome [19] | Potency [20]

CCOC(=O)[C@]12C[C@]3(C)CCN(C(=O)N[C@@H]1c1ccccc1)[C@@H]32
inactive: outcome [17] | outcome [18] | outcome [19] | Potency [20]

COC(=O)[C@@]12Cc3ccccc3[C@H]1C[C@H](C)[C@@H](C)N2C(=O)C(F)(F)F
inactive: outcome [18] | outcome [19]

CCOC(=O)[C@]12C[C@]3(C)CCCN(C(=O)N[C@@H]1c1ccccc1)[C@@H]32
inactive: outcome [17] | outcome [18] | outcome [19] | Potency [20]
